Laboratory results: PubChem BioAssay (NCATS)
Inconclusive results are not listed. Entries that show only a call come without a potency. Active and inactive are the calls of the source. Calls follow the shape of the dose curve; as a rule, active = well fitted inhibition curve with a large enough effect; inconclusive = small, poorly fitted or top-dose-only effect; inactive = flat fitted curve, though single readings scatter. Where a SMILES comes first, the peptide text is derived from it.

molecular target: Calcium and integrin-binding protein 1 (Homo sapiens) (UniProt Q99828); experiment: Primary qHTS for Identification of Calcium Integrin Binding Protein 1 (CIB1) Competitor (AID 1508620); conditions: CIB1-GST / FITC-alphaIIb peptide fluorescence polarization; series mostly up to 57.7 µM;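 also: GST tagged CIB1 binding a fluorescein labelled alphaIIb integrin peptide tracer; top concentration of the series differs between compounds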
Sequence (Q99828 whole entry, looked up): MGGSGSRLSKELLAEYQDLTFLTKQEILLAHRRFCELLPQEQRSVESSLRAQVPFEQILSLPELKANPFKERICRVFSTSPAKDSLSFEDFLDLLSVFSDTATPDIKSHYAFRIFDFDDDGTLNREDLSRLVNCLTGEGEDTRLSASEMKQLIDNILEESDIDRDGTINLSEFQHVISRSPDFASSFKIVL
How it was run: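 Fluorescence polarization competition: CIB1-GST (1 uM final) preincubated with compound 15 min at room temperature, then FITC-labeled alphaIIb peptide (100 nM final) added for another 15 min. Polarization read at Ex 480/Em 540.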

Compound	Potency	activity change, negative = inhibition
CC(=O)O[C@H]1[C@H](C)[C@@H](O)[C@H]2[C@@H]1C=C(C(=O)O)[C@H]1C[C@@H]3[C@H]([C@H]21)[C@H]1C(=O)O[C@@H]2CC[C@@]3(C)O[C@]1(O)[C@@H]2C	inactive	–
CC1NC(=O)CNC(=O)C(C(C)C)NC(=O)C2CCCN2C(=O)C(C(C)C)NC(=O)C(Cc2c[nH]c3ccccc23)NC1=O (stereo not given) (cyclo(GAWVPV); configuration not given here)	inactive	–
C[C@@H]1CC[C@H]2C(C)(C)[C@H](O)[C@H](O)C[C@]2(C)[C@@]12Cc1c(O)cc3c(c1O2)CNC3=O	inactive	–
COc1ccc(/C=C/C(=O)O[C@@H]2[C@@H](O)[C@H](C)O[C@@H](OC3C4C=COC(O[C@@H]5O[C@H](CO)[C@@H](O)[C@H](O)[C@H]5O)C4C4(CO)OC34)[C@@H]2O)cc1OC (stereo not given in full)	inactive	–
C=C1CC[C@H]2[C@@](C)(CCC[C@@]2(C)C(=O)O)[C@@H]1CCC(C)CCO (stereo not given in full)	inactive	–
C[C@@H]1O[C@@H](O[C@@H]2[C@@H](O)[C@H](O[C@@H]3[C@@H](O)[C@@H](O)[C@H](O[C@H]4[C@H](OC(=O)[C@]56CCC(C)(C)C[C@H]5C5=CCC7[C@@]8(C)C[C@H](O)[C@H](O[C@@H]9O[C@H](C(=O)O)[C@@H](O)[C@H](O)[C@H]9O)[C@@](C)(CO)C8[C@H](O)C[C@@]7(C)[C@]5(C)CC6)OC[C@H](O)[C@@H]4O)O[C@H]3C)OC[C@H]2O)[C@H](O)[C@H](O)[C@H]1O (stereo not given in full)	–	3.71% [at 12.4 µM] (inactive)
C=CC1(C)CC(OC(=O)C(=C)C(O)COC(C)=O)C(C(=C)C(=O)OC)C(O)C1C(=C)CO (stereo not given)	inactive	–
CC(C)C1=CC2=CCC3[C@](C)(CCC[C@@]3(C)C(=O)O)C2CC1O (stereo not given in full)	inactive	–
COc1cc(C2c3cc(O)c(OC)cc3CC(CO)C2CO)ccc1O (stereo not given)	inactive	–
COc1cc(C2OCC3C(c4ccc(OC5OC(CO)C(O)C(O)C5O)c(OC)c4)OCC23)ccc1O (stereo not given)	inactive	–
CC(C#N)C(C)O[C@@H]1O[C@H](CO)[C@@H](O)[C@H](O)[C@H]1O (stereo not given in full)	inactive	–
CC(C)CC(=O)n1cc(C(N)=O)c(=O)cc1C(O)c1ccccc1 (stereo not given)	inactive	–
C[C@@H]1CC[C@]2(C(=O)O)CC[C@]3(C(=O)O)C(=CCC4[C@@]5(C)CC[C@H](O[C@@H]6O[C@@H](C)[C@H](O[C@@H]7O[C@H](CO)[C@@H](O)[C@H](O)[C@H]7O)[C@@H](O)[C@H]6O)C(C)(C)C5CC[C@]43C)C2[C@H]1C (stereo not given in full)	inactive	–
CC1(CO)CC[C@]2(C(=O)O[C@@H]3O[C@H](CO)[C@@H](O)[C@H](O)[C@H]3O)CC[C@]3(C)C(=CCC4[C@@]5(C)C[C@H](O)[C@H](O[C@@H]6OC[C@@H](O)[C@H](O)[C@H]6O)[C@@](C)(CO)C5CC[C@]43C)C2C1 (stereo not given in full)	inactive	–
C[C@@H](O)[C@H](N)C(=O)N1CCC[C@H]1C(=O)N1CCC[C@H]1C(=O)N[C@H](C(N)=O)[C@@H](C)O (H-TPPT-NH2)	inactive	–
Cn1c(=O)c2nc(/C=C/c3cccc(Cl)c3)n(C)c2n(C)c1=O	inactive	–
O=C(OCc1cccc(O)c1O[C@@H]1O[C@H](CO)[C@@H](O)[C@H](O)[C@H]1O)C1(O)C(=O)C2C=CC1C1C=CC(=O)C(O)(C(=O)OCc3cccc(O)c3O[C@@H]3O[C@H](CO)[C@@H](O)[C@H](O)[C@H]3O)C21 (stereo not given in full)	inactive	–
C[C@@H]1O[C@@H](OC[C@H]2O[C@@H](OCC3CCC4CC3C4(C)C)[C@H](O)[C@@H](O)[C@@H]2O)[C@H](O)[C@H](O)[C@H]1O (stereo not given in full)	inactive	–
COc1cc(C(C)=O)ccc1O[C@@H]1O[C@H](CO[C@@H]2O[C@@H](C)[C@H](O)[C@@H](O)[C@H]2O)[C@@H](O)[C@H](O)[C@H]1O	inactive	–
C[C@@H]1C[C@H]2[C@@H]3CCC4=CC(=O)C=C[C@]4(C)[C@@]3(F)[C@@H](O)C[C@]2(C)[C@@]1(O)C(=O)COP(=O)(O)O	inactive	–

Compound	Potency	activity change, negative = inhibition
C=C1CCC[C@]2(C)C[C@]3(O)OC(=O)C(C)=C3C[C@@H]12	inactive	–
CCc1nc(C(N)=O)c(Nc2ccc(N3CCC(N4CCN(C)CC4)CC3)c(OC)c2)nc1NC1CCOCC1	inactive	–
CC1=CCC2C(C)(CO)CCCC2(CO)C1CO (stereo not given)	inactive	–
C=C1C(=O)OC2CC(C)=C(C(C)CCCO[C@@H]3O[C@H](CO)[C@@H](O)[C@H](O)[C@H]3O)C(O)C12 (stereo not given in full)	inactive	–
C[C@@H]1O[C@@H](O[C@H]2[C@H](O)[C@@H](O)[C@H](OC[C@H]3O[C@@H](OC(=O)[C@]45CCC(C)(C)C[C@H]4C4=CCC6[C@@]7(C)C[C@H](O)[C@H](O[C@@H]8O[C@H](CO)[C@@H](O)[C@H](O)[C@H]8O)[C@@](C)(C(=O)O)C7CC[C@@]6(C)[C@]4(C)CC5)[C@H](O[C@@H]4O[C@H](CO)[C@@H](O)[C@H](O)[C@H]4O)[C@@H](O)[C@@H]3O)O[C@@H]2CO)[C@H](O)[C@H](O)[C@H]1O (stereo not given in full)	–	0.065% [at 12.4 µM] (inactive)
CC(=O)O[C@@H]1[C@H](O[C@@H]2O[C@H](CO)[C@@H](O)[C@H](O)[C@H]2O)[C@@H](O[C@@H]2O[C@@H](C)[C@H](O)[C@@H](O[C@@H]3O[C@H](CO)[C@@H](O)[C@H](O)[C@H]3O)[C@H]2O)[C@H](OC(=O)C23CCC4(C)C(=CCC5C6(C)CC(O)C(O[C@@H]7O[C@H](C(=O)O)[C@@H](O)[C@H](O)[C@H]7O)C(C)(C(=O)O)C6CCC54C)C2CC(C)(C)CC3O)O[C@@H]1C (stereo not given in full)	–	4.49% [at 12.4 µM] (inactive)
CCC[C@@H]1C[C@@H](C(=O)N[C@@H]([C@H]2O[C@H](SC)[C@H](O)[C@@H](O)[C@@H]2O)[C@@H](C)O)N(C)C1	inactive	–
N#CC1C(=O)Nc2scc(-c3ccc(-c4ccccc4O)cc3)c2C1=O (stereo not given)	inactive	–
C=CC(C)(O)CC/C=C(/C)C(=O)OC1C(OC2OCC(OC3OC(CO)C(O)C(O)C3O)C(OC3OCC(O)C(OC4OC(C)C(O)C(O)C4O)C3O)C2O)COC(OC(=O)C23CCC(C)(C)CC2C2=CCC4C5(C)CCC(OC6OC(CO)C(OC7OC(CO)C(O)C(OC8OCC(O)C(O)C8O)C7O)C(O)C6O)C(C)(C)C5CCC4(C)C2(C)CC3O)C1O (stereo not given)	–	-3% [at 12.4 µM] (inactive)
C=CC1C(O[C@@H]2O[C@H](CO)[C@@H](O)[C@H](O)[C@H]2O)OC=C(C(=O)OC)C1CC(=O)O (stereo not given in full)	inactive	–
CC1CCC2(C(=O)OC3OC(CO)C(O)C(O)C3O)CCC3(C(=O)O)C(=CCC4C5(C)CCC(OC6OC(C)C(O)C(O)C6O)C(C)(C)C5CCC43C)C2C1C (stereo not given)	inactive	–
C1CCN2CC3C[C@@H](CN4CCCC[C@@H]34)[C@H]2C1	inactive	–
C=C[C@](C)(CC/C=C(\C)C(=O)O)O[C@@H]1OC[C@H](O)[C@H](O)[C@H]1O	inactive	–
C=CC(C)(O)CC/C=C(\C)C(=O)OCC1OC(OC2CCC3(C)C(CCC4(C)C3CC=C3C5CC(C)(C)C(O)CC5(C(=O)O)CCC34C)C2(C)C)C(O)C(OC2OC(CO)C(O)C(OC3OC(CO)C(O)C(OC4OC(COC5OC(CO)C(O)C(O)C5O)C(O)C(O)C4O)C3O)C2O)C1O (stereo not given)	–	0.919% [at 12.4 µM] (inactive)
O=C1Nc2ccc(O)cc2O[C@H]1O[C@@H]1O[C@H](CO)[C@@H](O)[C@H](O)[C@H]1O	inactive	–
CC1(C)C(O)CCC2(C)C1C(O)C=C1COC(=O)C12O (stereo not given)	inactive	–
COc1cc(C[C@H]2COC(=O)[C@@H]2Cc2ccc(O)c(OC)c2)ccc1O	inactive	–
COC1(CC(C)C)NC(=O)C(O)(Cc2ccccc2)NC1=O (stereo not given)	inactive	–
CC1(C)CCCC2(C)C1C(O)C=C(CO)C2(O)C(=O)O (stereo not given)	inactive	–
C=CC1(C)C=C2C(O)CC3C(C)(C(=O)O)CCCC3(C)C2CC1 (stereo not given)	inactive	–
